Test [1] is described as follows: NCI Yeast Anticancer Drug Screen. Data for the rad50 strain (AID 155).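 Further: 0% = growth of vehicle-only cultures of the same strain.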 Conditions: S. cerevisiae rad50 strain growth inhibition, hits give high values. Put shortly: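 A DNA repair-deficient yeast mutant serves as the test organism; compound-induced growth inhibition is calculated against vehicle-treated cells.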
A short description of test [2]: NCI Yeast Anticancer Drug Screen. Data for the mec2-1 strain (AID 157). To be noted: S. cerevisiae mec2-1 strain, hits give high values. Put shortly: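 Growth inhibition is read against vehicle-treated controls after compound exposure of the mec2-1 yeast strain, which is defective in DNA damage repair or cell cycle control.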
The nature of test [3]: NCI Yeast Anticancer Drug Screen. Data for the sgs1 mgt1 strain (AID 161).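 Further: 0% = growth of cultures given vehicle only.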 Conditions: S. cerevisiae sgs1 mgt1 strain, hits give high values. Put shortly:
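Percent growth inhibition was derived by comparing compound-exposed mutant yeast with vehicle-exposed cultures. The strain carries alterations in DNA damage repair.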

The nature of test [4]: NCI Yeast Anticancer Drug Screen. Data for the cln2 rad14 strain (AID 165).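 Further: 0% = growth equal to vehicle treated cultures.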 To be noted: S. cerevisiae cln2 rad14 strain, hits give high values. The gist of the method: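 Growth inhibition, relative to vehicle-treated controls, is the read-out. The test organism is a yeast strain with defined genetic alterations, cln2 rad14.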
Test [5] in a line: NCI Yeast Anticancer Drug Screen. Data for the bub3 strain (AID 167). Conditions: S. cerevisiae bub3 mutant strain, hits give high values. Put shortly:
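Inhibition values come from growth of compound-treated mutant yeast normalised to vehicle-treated controls.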

Test [6] is described as follows: NCI Yeast Anticancer Drug Screen. Data for the mlh1 rad18 strain (AID 175). Conditions: S. cerevisiae mlh1 rad18 strain growth inhibition, hits give high values. The gist of the method: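 Cells of a genetically altered yeast strain, deficient in DNA damage repair, were treated with compound. Their growth was then compared with that of vehicle-treated cultures to give inhibition.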

The mark [7] stands for this setting: at 5.0 µM (retest, dose inferred, filed as 0.5).
Where [8] appears, read: at 50.0 µM (retest, dose inferred, filed as 5.0).

The structures appear in SMILES notation. The panel holds about 79,000 compounds, 15% with a hit somewhere; the sample as a whole holds those more often. Values without a mark were called inactive. Calls of active or inactive are those of the source. No stated cut-off is given here; in the data, active means growth inhibition above about 70%; inactive means the rest.

Consider ten compounds from PubChem BioAssay (NCI).

For the compound `CCCCCCCCCCCCOC(=O)C[n+]1cccc(C(N)=O)c1`, the growth inhibition in test [1] (setting [7]) is -1%; in test [1] (setting [8]) it was 99% (active); in test [1] (at 50.0 µM), 99.8% (active); in test [2] (setting [7]), -4%; in test [2] (setting [8]), 99% (active); in test [2] (at 50.0 µM), 99.7% (active). Further, the growth inhibition in test [3] (setting [7]) is -3%; in test [3] (setting [8]), 81% (active); in test [3] (at 50.0 µM), 99.8% (active); in test [4] (setting [7]), -8%; in test [4] (setting [8]), 96% (active); in test [4] (at 50.0 µM) it was 98.2% (active). The growth inhibition in test [5] (setting [7]) is -6%; in test [5] (setting [8]) it was 99% (active); in test [5] (at 50.0 µM), 99.6% (active); in test [6] (setting [7]) it was -4%; in test [6] (setting [8]), 99% (active); in test [6] (at 50.0 µM) it was 99.7% (active).

As for `CC(=O)Oc1cccc2c(OC(C)=O)cccc12`, the growth inhibition in test [1] (setting [7]) was -8%; in test [1] (setting [8]), 87% (active); in test [1] (at 50.0 µM), 69.2%; in test [2] (setting [7]), -19%; in test [2] (setting [8]), 91% (active); in test [2] (at 50.0 µM), 39.8%. Besides, the growth inhibition is -9% in test [3] (setting [7]); 53% in test [3] (setting [8]); 70.8% (active) in test [3] (at 50.0 µM); -8% in test [4] (setting [7]); 34% in test [4] (setting [8]); 26.9% in test [4] (at 50.0 µM). In addition, the growth inhibition in test [5] (setting [7]) is -32%; in test [5] (setting [8]), 92% (active); in test [5] (at 50.0 µM), 58.2%; in test [6] (setting [7]), -6%; in test [6] (setting [8]), 89% (active); in test [6] (at 50.0 µM), 65.6%.

Turning to `CC1=C(\C=C/C(C)=N/N=C(C)\C=C\C2=C(C)CCCC2(C)C)C(C)(C)CCC1`, the growth inhibition in test [1] (setting [7]) is 3%; in test [1] (setting [8]), 31%; in test [1] (at 50.0 µM) it was 70.8% (active); in test [2] (setting [7]), 9%; in test [2] (setting [8]), 52%; in test [2] (at 50.0 µM), 28.7%. For the same compound, the growth inhibition in test [3] (setting [7]) was 27%; in test [3] (setting [8]), 51%; in test [3] (at 50.0 µM), 71% (active); in test [4] (setting [7]), 3%; in test [4] (setting [8]), 7%; in test [4] (at 50.0 µM), 28.2%. The growth inhibition in test [5] (setting [7]) is -2%; in test [5] (setting [8]) it was 4%; in test [5] (at 50.0 µM) it was 23.7%; in test [6] (setting [7]), 24%; in test [6] (setting [8]), 49%; in test [6] (at 50.0 µM) it was 44.2%.

For `COc1ccc2c(c1)[n+]([O-])c(-c1ccc(Cl)c(Cl)c1)c(N)[n+]2[O-]`, the growth inhibition was 23% in test [1] (setting [7]); 98% (active) in test [1] (setting [8]); 99.5% (active) in test [1] (at 50.0 µM); 26% in test [2] (setting [7]); 99% (active) in test [2] (setting [8]); 99.5% (active) in test [2] (at 50.0 µM). The growth inhibition in test [3] (setting [7]) is 29%; in test [3] (setting [8]), 99% (active); in test [3] (at 50.0 µM), 99.7% (active); in test [4] (setting [7]), 38%; in test [4] (setting [8]), 98% (active); in test [4] (at 50.0 µM) it was 99.3% (active). For the same compound, the growth inhibition in test [5] (setting [7]) was 76% (active); in test [5] (setting [8]), 99% (active); in test [5] (at 50.0 µM), 99.6% (active); in test [6] (setting [7]) it was 71% (active); in test [6] (setting [8]), 99% (active); in test [6] (at 50.0 µM), 99.4% (active).

Turning to `ClCc1ccccc1Cc1ccccc1`, the growth inhibition in test [1] (setting [7]) is 18%; in test [1] (setting [8]), 82% (active); in test [1] (at 50.0 µM) it was 98.6% (active); in test [2] (setting [7]), 21%; in test [2] (setting [8]), 63%; in test [2] (at 50.0 µM), 95.2% (active). Also, the growth inhibition in test [3] (setting [7]) was 27%; in test [3] (setting [8]), 83% (active); in test [3] (at 50.0 µM), 97.8% (active); in test [4] (setting [7]) it was -1%; in test [4] (setting [8]), 35%; in test [4] (at 50.0 µM), 94.5% (active). For the same compound, the growth inhibition was -5% in test [5] (setting [7]); 58% in test [5] (setting [8]); 97.6% (active) in test [5] (at 50.0 µM); 35% in test [6] (setting [7]); 85% (active) in test [6] (setting [8]); 98% (active) in test [6] (at 50.0 µM).

As for `C(#Cc1ccccc1)Sc1ccccc1`, the growth inhibition in test [1] (setting [7]) is 6%; in test [1] (setting [8]), 4%; in test [1] (at 50.0 µM), 12.9%; in test [2] (setting [7]), -9%; in test [2] (setting [8]), 14%; in test [2] (at 50.0 µM), 31.1%. For the same compound, the growth inhibition in test [3] (setting [7]) was 1%; in test [3] (setting [8]), 18%; in test [3] (at 50.0 µM) it was 65.7%; in test [4] (setting [7]), 6%; in test [4] (setting [8]) it was 6%; in test [4] (at 50.0 µM), 23.1%. In addition, the growth inhibition was 29% in test [5] (setting [7]); 9% in test [5] (setting [8]); -30.8% in test [5] (at 50.0 µM); 4% in test [6] (setting [7]); 11% in test [6] (setting [8]); 56.4% in test [6] (at 50.0 µM).

Take `CC(O)CCCOC(c1ccccc1)(c1ccccc1)c1ccccc1` (stereo not given): the growth inhibition is 19% in test [1] (setting [7]); 97% (active) in test [1] (setting [8]); 86.5% (active) in test [1] (at 50.0 µM); 9% in test [2] (setting [7]); 97% (active) in test [2] (setting [8]); 83.8% (active) in test [2] (at 50.0 µM). For the same compound, the growth inhibition in test [3] (setting [7]) is 17%; in test [3] (setting [8]), 95% (active); in test [3] (at 50.0 µM), 80.8% (active); in test [4] (setting [7]) it was 15%; in test [4] (setting [8]), 94% (active); in test [4] (at 50.0 µM), 82.7% (active). Besides, the growth inhibition in test [5] (setting [7]) was 28%; in test [5] (setting [8]), 93% (active); in test [5] (at 50.0 µM) it was 80.5% (active); in test [6] (setting [7]) it was 19%; in test [6] (setting [8]), 96% (active); in test [6] (at 50.0 µM), 84.4% (active).

Turning to `Cc1ccccc1C[n+]1ccccc1Br`, the growth inhibition in test [1] (setting [7]) is 11%; in test [1] (setting [8]) it was 87% (active); in test [1] (at 50.0 µM), 94.3% (active); in test [2] (setting [7]), 9%; in test [2] (setting [8]) it was 79% (active); in test [2] (at 50.0 µM) it was 60.6%. Further, the growth inhibition in test [3] (setting [7]) was 12%; in test [3] (setting [8]), 78% (active); in test [3] (at 50.0 µM), 64.6%; in test [4] (setting [7]), -4%; in test [4] (setting [8]), 74% (active); in test [4] (at 50.0 µM) it was 32%. In addition, the growth inhibition in test [5] (setting [7]) is -12%; in test [5] (setting [8]) it was 77% (active); in test [5] (at 50.0 µM) it was 59.6%; in test [6] (setting [7]), 15%; in test [6] (setting [8]), 90% (active); in test [6] (at 50.0 µM), 54.4%.

As to `CN(C)CCCNCC(=O)Nc1ccc(S(=O)(=O)c2ccc(NC(=O)CNCCCN(C)C)cc2)cc1`, the growth inhibition in test [1] (setting [7]) was 2%; in test [1] (setting [8]), 92% (active); in test [1] (at 50.0 µM) it was 95.2% (active); in test [2] (setting [7]) it was -2%; in test [2] (setting [8]), 97% (active); in test [2] (at 50.0 µM), 58.7%. For the same compound, the growth inhibition in test [3] (setting [7]) is -11%; in test [3] (setting [8]), 95% (active); in test [3] (at 50.0 µM), 97.2% (active); in test [4] (setting [7]), 7%; in test [4] (setting [8]), 66%; in test [4] (at 50.0 µM), 78.1% (active). The growth inhibition is 2% in test [5] (setting [7]); 89% (active) in test [5] (setting [8]); 30.2% in test [5] (at 50.0 µM); 3% in test [6] (setting [7]); 96% (active) in test [6] (setting [8]); 90.2% (active) in test [6] (at 50.0 µM).

As for `N#CS/C(C(Cl)=C(Cl)Cl)=C(/Cl)[N+](=O)[O-]`, the growth inhibition in test [1] (setting [7]) is 99% (active); in test [1] (setting [8]), 100% (active); in test [1] (at 50.0 µM) it was 88.8% (active); in test [2] (setting [7]) it was 99% (active); in test [2] (setting [8]), 100% (active); in test [2] (at 50.0 µM), 92% (active). In addition, the growth inhibition was 99% (active) in test [3] (setting [7]); 99% (active) in test [3] (setting [8]); 85.9% (active) in test [3] (at 50.0 µM); 99% (active) in test [4] (setting [7]); 99% (active) in test [4] (setting [8]); 89.5% (active) in test [4] (at 50.0 µM). In addition, the growth inhibition in test [5] (setting [7]) is 99% (active); in test [5] (setting [8]) it was 100% (active); in test [5] (at 50.0 µM), 90% (active); in test [6] (setting [7]), 99% (active); in test [6] (setting [8]), 99% (active); in test [6] (at 50.0 µM), 84% (active).
